In PubChem BioAssay (NCI):
Where “and” joins values, the source holds several entries; their conditions need not be identical. Equal entries are not always repeated. About 83,000 compounds went through this panel and 20% of them were active in at least one assay; those are over-represented in the sample as a whole.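 Plates (96-well) were seeded with cells, treated with compound at one concentration, and incubated for 48 hours before percent growth was determined.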 Calls of active or inactive are those of the source. How the source made its calls: active means growth percent below 10; inactive means the rest.

Experiments:
Assay in all cases: NCI-60 one-dose screen, 48 h (100 = growth as untreated, 0 = no growth, -100 = all killed)
SR leukemia = conditions: 10 µM unless noted
RPMI-8226 leukemia = conditions: 10 µM unless noted
OVCAR-5 ovarian = conditions: 10 µM unless noted
OVCAR-4 ovarian = conditions: 10 µM unless noted
SK-OV-3 ovarian = conditions: 10 µM unless noted
IGROV1 ovarian = conditions: 10 µM unless noted
OVCAR-3 ovarian = conditions: 10 µM unless noted
NCI/ADR-RES ovarian = conditions: 10 µM unless noted
T-47D breast = conditions: 10 µM unless noted
BT-549 breast = conditions: 10 µM unless noted
MDA-MB-435 melanoma = conditions: 10 µM unless noted
SW-620 colon = conditions: 10 µM unless noted
MCF7 breast = tested on: MCF7 breast
HCT-116 colon = conditions: 10 µM unless noted
KM12 colon = conditions: 10 µM unless noted
OVCAR-8 ovarian = conditions: 10 µM unless noted
HS 578T breast = conditions: 10 µM unless noted
HCC-2998 colon = conditions: 10 µM unless noted

Measured: growth

OCCOc1ccc(-c2cc(-c3ccccn3)nc(-c3ccccn3)c2)cc1
inactive: SK-OV-3 ovarian 18.5% | T-47D breast 17.4% | BT-549 breast 15.9% | MDA-MB-435 melanoma 22.5%
active: SR leukemia 5.14% | RPMI-8226 leukemia 2.3% | OVCAR-5 ovarian -36.4% | OVCAR-4 ovarian 5.18% | IGROV1 ovarian -17.6% | OVCAR-3 ovarian -32.7% | NCI/ADR-RES ovarian -57% | SW-620 colon 2.05% | MCF7 breast; 10 µM unless noted 1.69% | HCT-116 colon 6.4% | KM12 colon 8.52%

Cc1cccc(C)c1NC(=S)/N=C\c1c(O)[nH]c(=O)[nH]c1=O
inactive: RPMI-8226 leukemia 98.3% | OVCAR-8 ovarian 108% | OVCAR-5 ovarian 109% | OVCAR-4 ovarian 104% | SK-OV-3 ovarian 94% | IGROV1 ovarian 101% | OVCAR-3 ovarian 111% | HS 578T breast 92% | NCI/ADR-RES ovarian 108% | T-47D breast 104% | BT-549 breast 93.9% | MDA-MB-435 melanoma 107% | SW-620 colon 105% | MCF7 breast; 10 µM unless noted 93.6% | HCT-116 colon 106% | HCC-2998 colon 102% | KM12 colon 103%

COc1cc2c(c(OC)c1OC)-c1ccc(SC)c(=O)cc1[C@@H](NC1OC(CO)C(O)C(O)C1O)CC2 (some centres not stated)
inactive: RPMI-8226 leukemia 19.7% | OVCAR-5 ovarian 28.1% | OVCAR-4 ovarian 68.3% | IGROV1 ovarian 14.8% | HS 578T breast 28.5% | T-47D breast 52.5% | BT-549 breast 14.9% | SW-620 colon 18.8% | MCF7 breast; 10 µM unless noted 13.9%
active: SR leukemia -22.4% | SK-OV-3 ovarian 1.33% | OVCAR-3 ovarian -15.5% | NCI/ADR-RES ovarian 7.19% | MDA-MB-435 melanoma -39.6% | HCT-116 colon 9.89% | HCC-2998 colon -4.3% | KM12 colon -3.89%

NCC(O)C(O)C(O)C(O)CO (configuration not stated)
inactive: SR leukemia 96.6% | OVCAR-8 ovarian 100% | OVCAR-5 ovarian 107% | OVCAR-4 ovarian 103% | SK-OV-3 ovarian 86.1% | IGROV1 ovarian 101% | OVCAR-3 ovarian 101% | HS 578T breast 97.1% | NCI/ADR-RES ovarian 102% | T-47D breast 84.1% | BT-549 breast 91.3% | MDA-MB-435 melanoma 100% | SW-620 colon 97.2% | MCF7 breast; 10 µM unless noted 97.1% | HCT-116 colon 86.4% | HCC-2998 colon 99.1% | KM12 colon 98.5%

ClCc1cccc2c(CCl)cccc12
active: T-47D breast 4.84% | BT-549 breast -74% | HCT-116 colon -86.3%
inactive: RPMI-8226 leukemia 31% | OVCAR-8 ovarian 63.8% | OVCAR-5 ovarian 114% | OVCAR-4 ovarian 94.4% | SK-OV-3 ovarian 83% | IGROV1 ovarian 54.9% | OVCAR-3 ovarian 62.7% | HS 578T breast 98.8% | NCI/ADR-RES ovarian 69.2% | MDA-MB-435 melanoma 84.3% | SW-620 colon 70.8% | MCF7 breast; 10 µM unless noted 24.4% | HCC-2998 colon 55.8%

CCCCCCCCCCCCCC/C=C\C(CC(=O)O)C(=O)O (configuration not stated)
inactive: RPMI-8226 leukemia 113% | OVCAR-8 ovarian 103% | OVCAR-5 ovarian 105% | OVCAR-4 ovarian 112% | SK-OV-3 ovarian 105% | IGROV1 ovarian 117% | OVCAR-3 ovarian 114% | HS 578T breast 127% | NCI/ADR-RES ovarian 107% | T-47D breast 115% | BT-549 breast 116% | MDA-MB-435 melanoma 126% | SW-620 colon 103% | MCF7 breast; 10 µM unless noted 105% | HCT-116 colon 103% | HCC-2998 colon 102% | KM12 colon 103%

CC(=O)N=c1ccc2nc3c(cc(N)c4ccccc43)oc-2c1
inactive: SK-OV-3 ovarian 80.1% | BT-549 breast 10.4%
active: RPMI-8226 leukemia -19.9% | OVCAR-8 ovarian -22.1% | OVCAR-5 ovarian -73.5% | OVCAR-4 ovarian -89.8% | IGROV1 ovarian -81.7% | OVCAR-3 ovarian -82.8% | HS 578T breast -27.7% | NCI/ADR-RES ovarian -6.88% | T-47D breast -57.8% | MDA-MB-435 melanoma -82.3% | SW-620 colon -88.7% | MCF7 breast; 10 µM unless noted -74.9% | HCT-116 colon -45.2% | HCC-2998 colon -4.32%

C=CC(C)(C)n1cc(C2=C(O)C(=O)C(c3cn(C(C)(C)C=C)c4ccccc34)=C(O)C2=O)c2ccccc21
active: MCF7 breast; 100 µM -81.2% and -91.7%
inactive: SR leukemia 71.6% | RPMI-8226 leukemia 104% | OVCAR-5 ovarian 122% | OVCAR-4 ovarian 92.4% | SK-OV-3 ovarian 94.3% | IGROV1 ovarian 99.5% | OVCAR-3 ovarian 107% | NCI/ADR-RES ovarian 97.5% | T-47D breast 85.9% | BT-549 breast 96.3% | MDA-MB-435 melanoma 103% | SW-620 colon 105% | MCF7 breast; 10 µM 96.1% | HCT-116 colon 97.4% | KM12 colon 99.9%

COC1OC(CO)C(OC)C(O)C1O (configuration not stated)
inactive: SR leukemia 93.8% | RPMI-8226 leukemia 101% | OVCAR-8 ovarian 105% | OVCAR-4 ovarian 98.5% | SK-OV-3 ovarian 105% | OVCAR-3 ovarian 112% | HS 578T breast 112% | NCI/ADR-RES ovarian 93.5% | T-47D breast 112% | BT-549 breast 104% | MDA-MB-435 melanoma 109% | SW-620 colon 93.6% | MCF7 breast; 10 µM unless noted 98.9% | HCT-116 colon 106% | HCC-2998 colon 107% | KM12 colon 99.6%

S=CN1CCCCC1
inactive: SR leukemia 99.5% | RPMI-8226 leukemia 110% | OVCAR-8 ovarian 97.5% | OVCAR-4 ovarian 102% | SK-OV-3 ovarian 115% | IGROV1 ovarian 109% | OVCAR-3 ovarian 102% | HS 578T breast 112% | NCI/ADR-RES ovarian 106% | T-47D breast 103% | BT-549 breast 105% | MDA-MB-435 melanoma 103% | MCF7 breast; 10 µM unless noted 96.3% | HCT-116 colon 102% | HCC-2998 colon 103%
